Laboratory results reported in PubChem BioAssay (NCI).
About 79,000 compounds went through this panel and 15% of them were active in at least one assay; those are over-represented in the sample as a whole. The source made the active and inactive calls. Rule as the data show it: active = growth inhibition above about 70%; inactive = the rest.

Assay: NCI Yeast Anticancer Drug Screen. Data for the mgt1 strain (AID 153)
Conditions: S. cerevisiae mgt1 mutant growth inhibition, stronger effect = higher value
Description: Growth inhibition of yeast strains with defined genetic alterations is measured as a screen for potential anti-cancer activity. Selected strains with alterations in DNA damage repair or cell cycle control were exposed to compounds and growth inhibition was measured relative to vehicle treated controls. The strain used in this assay is mgt1

Measured: growth inhibition

c1ccc2c(c1)c1ncccc1c1nccnc21
inactive: at 1.2 µM -2% | at 3.7 µM 0% | at 11.0 µM -2% | at 33.0 µM -2% | at 100.0 µM -2%

C/C(=N/NC(=S)N1CCCCCC1)c1cccc(/C(C)=N\NC(=S)N2CCCCCC2)n1
active: at 33.0 µM 80%
inactive: at 1.2 µM 23% | at 3.7 µM 35% | at 11.0 µM 52% | at 100.0 µM 69%

O=[N+]([O-])c1cccc([N+](=O)[O-])c1S(=O)(=O)c1ccccc1
active: at 33.0 µM 93% | at 100.0 µM 94%
inactive: at 1.2 µM 19% | at 3.7 µM 1% | at 11.0 µM 68%

Clc1ccccc1C1OC1c1ccccc1Cl (stereo not given)
inactive: at 1.2 µM -60% | at 3.7 µM -90% | at 11.0 µM -65% | at 33.0 µM -35% | at 100.0 µM -27%

NC(N)=N/N=C\c1c2ccccc2cc2ccccc12
inactive: at 1.2 µM -38% | at 3.7 µM -54% | at 11.0 µM -34% | at 33.0 µM 3%
active: at 100.0 µM 95%

CC1=C(C)Cc2c(O)ccc(O)c2C1
inactive: at 1.2 µM -2% | at 3.7 µM 2% | at 11.0 µM 6% | at 33.0 µM -1% | at 100.0 µM 29%

S=c1[nH]nc(Nc2ccc(Cl)cc2)s1
inactive: at 1.2 µM -1% | at 3.7 µM -7% | at 11.0 µM -2% | at 33.0 µM -8% | at 100.0 µM 19%

C[C@H](CCC(=O)NN)[C@H]1CC[C@H]2[C@@H]3CC[C@@H]4C[C@H](O)CC[C@]4(C)[C@H]3CC[C@]12C
inactive: at 1.2 µM 0% | at 3.7 µM -1% | at 11.0 µM 1% | at 33.0 µM -1% | at 100.0 µM 2%
